A selection: hits, their analogues and other compounds. The true share with any hit is near 4.2%.
uPA generation – qHTS for Inhibitors of Cell Surface uPA Generation | AID 540303, 2011 | cell surface uPA generation assay, qHTS | 0.31% of 330,000 active | Potency, µM (top dose mostly 38.3 µM), for inactives: at the highest dose activity change, negative = inhibition, actives largely listed as inhibitors; active = well fitted inhibition curve with a large enough effect; inconclusive = small, poorly fitted or top-dose-only effect; inactive = no such curve, though single readings can be large or run the other way; tested in mouse RAW 264.7 cells; also: potency is read from the fitted curve at half-maximal effect; % is scaled to controls: 0 for no effect and ±100 for the full control effect; nearly all actives have a fitted effect of over 55% in size
TCR activator – Activators of T cell receptors: qHTS campaign; primary human leukocytes, anti-CD3, IL-2 HTRF, 48 h; Potency, µM (titrated, usually from 9.22 µM), inactives show at the highest dose activation of IL-2 secretion, hits mostly activators; 330,000 tested, under 10 active; AID 504894, 2011; also: % of control where 0% means no effect
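Primary human leukocytes incubated 48 hr with anti-CD3 beads plus compound, without co-stimulation. Secreted IL-2 measured by HTRF (europium cryptate/d2 anti-IL-2 pair, 320 nm excitation, 665 nm emission).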
ClpP mod – qHTS Assay for Activators of ClpP; 1.9% of 340,000 active; purified B. subtilis ClpP, FRET peptide cleavage, 20 min; AID 651965, 2013; Potency, µM (series often up to 57.5 µM), without a hit: at the highest dose activity change, negative = active; active = well fitted falling curve with a large enough effect; inconclusive = small, poorly fitted or top-dose-only effect; inactive = no such curve, though single readings can be large or run the other way; also: potency is read from the fitted curve at half-maximal effect; the source files actives as falling curves though it sought activators and does not explain the sign; nearly all actives have a fitted effect of over 65% in size
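Buffer: 100 mM Tris/HCl pH8, 100 mM KCl, 0.05% low protease BSA, 2.5% glycerol, 0.01% Tween-20. ClpP 10 microg/mL final; 20 min RT; delta FRET normalized to ADEP and DMSO controls.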
Sfp PPTase inh – qHTS Assay for Inhibitors of Bacillus subtilis Sfp phosphopantetheinyl transferase (PPTase); 4'-phosphopantetheinyl transferase ffp (Bacillus subtilis), Q9F4F7; Biochemical Sfp PPTase activity, qHTS; Potency, µM, inactives show largest response in the series, negative = inhibition, most hits filed as inhibitors; 3.5% of 310,000 active; AID 1490, 2009;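 also: the enzyme is Sfp with the accession as filed and its product quenches rhodamine fluorescence; potency is read from the fitted curve at half-maximal effect; 0% = enzyme reaction without inhibitor and -100% = no enzyme wells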
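With Hepes-Na pH 7.6 buffer containing 10 mM MgCl2, Sfp (15 nM) modified BHQ-2-YbbR (12.5 uM) using rhodamine-CoA (5 uM). Two reads 30 minutes apart at 525/598 nm yielded each well's rate.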
The depositor's hits bear a star; ? = inconclusive; . = no result shown; ! = a repeat was not active; [ ] = remark or other dose. Unless noted, calls follow the shape of the dose curve; as a rule, active = well fitted curve in the direction sought with a large enough effect; inconclusive = small, poorly fitted or top-dose-only effect, or another doubt; inactive = no such curve, though single readings can be large; an effect the other way counts as inactive or inconclusive.

SMILES | uPA generation | TCR activator | ClpP mod | Sfp PPTase inh
CC(C)(C)S(=O)(=O)N1C[C@@H]2C(=CC[C@H]3C(=O)N(c4ccccc4)C(=O)[C@@H]23)[C@@H]1CCO | 2% | -2% | 0% | .
Clc1ccccc1-c1nnc2sc(C3COc4ccccc4O3)nn12 (stereo not drawn) | . | 2% | -2% | 18µM*
CC[C@H](C)C(=O)O[C@H]1CCC=C2C=C[C@H](C)[C@H](CC[C@@H]3C[C@@H](O)CC(=O)O3)[C@H]21 | 1.3µM* | -1% | 1% | -2%
O=C(NCc1cccc(OC(F)(F)F)c1)C1CCC(=O)N(Cc2cccc(F)c2)C1 (stereo not drawn) | -5% | -4% | 1% | 14%
Cc1cccc(C)c1NC(=O)Nc1cccs1 | -11% | 1% | -3% | 56µM*
CCOC(=O)NC1(NCC(C)C)Oc2ccccc2O1 | . | 13% | -2% | 79µM*
Cn1c(=O)c2c(nc3n2CC(COc2ccccc2)O3)n(C)c1=O (stereo not drawn) | 5% | . | 0% | 3%
CCOC(=O)N1CCN(CCC(=O)c2ccc(OC)cc2)CC1 | ? | 2% | 0% | -2%
CC(C)(C)[C@H]1C=C(C(N)=O)O[C@@H](OCCCCO)C1 | 6% | 2% | 2% | 16%
CCCNC(=S)Nc1ccc(Oc2ccccc2)cc1 | . | -1% | 1% | -8%
O=C(CC(NC(=O)C(F)(F)F)c1ccccc1)Nc1nnc(CCc2ccccc2)s1 (stereo not drawn) | 2% | -1%[46.1 µM] | . | 18µM*
Cn1nnc2sc3c(c2c1=O)CCCC3 | . | -7% | 0% | 50µM*
CC1=C(C(=O)Nc2ccccc2)C(c2ccc(F)cc2)n2nc(SCc3cc(C)ccc3C)nc2N1 (stereo not drawn) | . | . | -6% | .
Cc1ccc(Cc2cn3cc(-c4ccccc4)nc3s2)cc1 | . | . | -2% | .
O=C(CNC(=O)c1ccco1)Nc1cc(Cl)ccc1N1CCOCC1 | 8% | 1% | 28µM* | 10%
Cn1c(=O)cc(SCC(=O)NCCc2ccc(Cl)cc2)c2cc(Cl)ccc21 | . | . | -5% | .
Cc1ccc2c(c1)c1ncnc(N3CCOCC3)c1n2C | -12% | -1% | 36% | 16%
COC(=O)C1=C(C)N(CCc2c[nH]c3ccccc23)C(=O)/C1=C\N(C)C | -10% | 11% | -4% | 18µM*
O=C(NC1CCSc2ccccc21)c1ccc(F)c(S(=O)(=O)N2CCOCC2)c1 (stereo not drawn) | -22% | -8% | -4% | 50µM*
CCN(CC)CCCN(Cc1cc2cc3c(cc2[nH]c1=O)OCCO3)C(=O)Nc1ccccc1 | -4% | 5% | 20µM* | 20%
CCOc1ccc2[nH]c(=O)c(CN(Cc3ccco3)C(=O)c3ccc(Br)cc3)cc2c1 | -7% | 2% | ? | 40µM*
CCCCNc1ccccc1C(=O)OCC(=O)Nc1ccc(S(N)(=O)=O)cc1 | 5% | -6% | 28µM* | 20%
COc1cccc(N/C=C/C(=O)c2ccc(Cl)cc2)c1 | -7% | -1%[46.1 µM] | 0% | -29%
CCOC(=O)c1c(-c2ccc(C)o2)csc1NC(=S)NC(=O)c1ccccc1Br | 8% | . | -3% | 3.5µM*
Cc1ccc(Sc2c(C)nn(C(=O)COc3ccc(F)cc3)c2C)cc1 | . | . | -3% | .
SMILES | uPA generation | TCR activator | ClpP mod | Sfp PPTase inh
Cc1ccccc1NC(=S)Nc1cccc2cnccc12 | -1% | 1% | . | 3.2µM*
CNc1ccc(Br)cc(C(=O)/C=C/c2cccc(OC)c2OC)c1=O | 4% | 3%[46.1 µM] | -1% | 13µM*
CCn1c(-c2ccco2)nc2ccccc21 | -5% | 0% | 32µM* | 40µM*
CN(C)CCCNc1nc(-c2ccccc2)c2c(c1C#N)CC(C)(C)OC2 | -6% | 6% | 4% | 3%
CCOC(=O)c1[nH]c(C)c(CCC(=O)N2CCN(c3cccc(C)c3C)CC2)c1C | . | . | 3% | .
O=S(=O)(Nc1ccc(O)c(NS(=O)(=O)c2ccccc2)c1)c1ccccc1 | -22% | 7% | 3% | 40µM*
CCSc1n[nH]c2nc3c(c(=O)n12)C1(CCCCC1)Cc1ccccc1-3 | -15% | -8% | ? | -26%
CC(=O)N1N=C(c2ccc(C(C)(C)C)cc2)OC1(C)C | -1% | -13%[46.1 µM] | 32µM* | 2%
COc1cc(/C=N/Nc2nc(=O)[nH]nc2C)cc([N+](=O)[O-])c1O | 2% | 0% | 1% | 56µM*
COc1ccc(-c2onc3ccc(Br)cc23)cc1 | 10% | 18%[46.1 µM] | -3% | 71µM*
O=C(N/N=C/c1ccc(-c2cccc(C(F)(F)F)c2)o1)c1cccc(F)c1 | . | 1% | -16% | -2%
FC(F)(F)c1cc(-c2cccs2)nc(-n2cc(Cl)cn2)n1 | -3% | 2% | 32µM* | 7%
COc1ccc(C(=O)n2nc(-c3ccco3)nc2NCc2cccs2)cc1OC | . | . | 3% | .
O=S(=O)(NCC(c1ccco1)S(=O)(=O)c1cccs1)c1ccc(F)c(C(F)(F)F)c1 (stereo not drawn) | . | . | 0% | .
CC(C)C[C@@H]1O[C@H](C(C)C)Cc2[nH][nH]c(=O)c21 | . | . | 0% | .
CCN(Cc1ccccc1)Cc1c(O)ccc2oc(C)c(C(=O)Nc3ccccc3C)c12 | . | . | -6% | .
O=C(CNc1cccc(S(=O)(=O)N2CCOCC2)c1)Nc1cccc(Br)c1 | 0% | -6% | 28µM* | .
COc1cccc(Cn2c(=O)cc(C)c3c(C)nn(C)c32)c1 | . | . | -11% | .
Cc1ccc2oc(-c3cccc(NC(=O)COc4ccc(Cl)cc4C)c3C)nc2c1 | . | . | 3% | .
CCN(CC)CCCCNc1ncc2cc(-c3cc(OC)cc(OC)c3)c(NC(=O)NC(C)(C)C)nc2n1 | 7.1µM* | -4% | 4% | 6%
O=C(NCc1ccco1)c1cc2nc(-c3ccc4c(c3)OCO4)cc(C(F)(F)F)n2n1 | -2% | 2% | ? | ?
S=c1[nH]nc(-c2ccccc2)n1-c1ccccc1 | . | . | -12% | .
Clc1ccc2[nH]c3c(NCCCN4CCOCC4)ncnc3c2c1 | -5% | 10% | 20µM* | -8%
Cc1ccc(S(=O)(=O)NCc2ccccc2)cc1C(=O)N(C)Cc1ccccc1F | 0% | 5% | 16µM* | -1%
COc1cccc(N2CC(NC(=O)C3CC3)CC2=O)c1 (stereo not drawn) | . | . | -1% | .
SMILES | uPA generation | TCR activator | ClpP mod | Sfp PPTase inh
CC(C)(C)N1NC2(CCCCC2)NC1=S | 2% | -4% | . | 22µM*
O=C(Oc1csc(=S)n1C(=O)c1ccccc1)c1ccccc1 | 0% | 1% | 8.9µM* | 40µM*
O=C(O)COc1ccccc1/C=C1\C(=O)Nc2ccc(Br)cc21 | -4% | -1% | 25µM* | 19%
Cc1ccc(S(=O)(=O)c2c(N)n(Cc3ccco3)c3nc4ccccc4nc23)cc1 | -2% | 1% | 14µM* | 3%
CCc1nnc(N/N=C/c2ccccc2F)n1N | -9% | -3% | . | 50µM*
CC(C)(O)[C@@H]1CC[C@@](C)(C2CC[C@]3(C)C2[C@H](O)CC2[C@@]4(C)CC[C@H](O)C(C)(C)C4[C@@H](O[C@H]4O[C@@H](CO)[C@H](O)[C@@H](O)[C@@H]4O[C@@H]4O[C@H](CO)[C@@H](O)[C@H](O)[C@H]4O)C[C@]23C)O1 (stereo in doubt) | 4% | 0% | 2% | .
CCOc1ccc2c(c1)n([O-])c1c([n+]2=O)CCCC1 | 0% | 7% | ? | 20µM*

Screening results as filed in PubChem BioAssay.
